Experimental data reported in PubChem BioAssay (EPA / NIEHS).
The source holds several records for some structures; these can differ, active in one and inactive in another. Activity calls are given as the source filed them. The calls were made as follows: active = hit-call score of the fitted dose curve at least 0.9, where 1 is the maximum; inactive = score below 0.9.

These molecules were tested on TIMP metallopeptidase inhibitor 1 (TIMP1), TIMP1 (gene 7076) (assay: BSK_hDFCGF_TIMP1: BioMAP Diversity Plus: hDFCGF Assay for TIMP metallopeptidase inhibitor 1 (TIMP1) Biomarker Activity (AID 2283062)). Settings: primary human foreskin fibroblasts; actives raise or lower the signal.
Method: BSK_hDFCGF is a cell-based, multiplexed-readout assay that uses foreskin fibroblast, a human skin primary cell, with measurements taken at 24 hours after chemical dosing in a 96-well plate.BSK_hDFCGF_TIMP1 is an assay component measured in the BSK_hDFCGF assay. It measures TIMP-1 antibody related to regulation of gene expression using ELISA technology.Data from the assay component BSK_hDFCGF_TIMP1 was analyzed into 1 assay endpoint. This assay endpoint, BSK_hDFCGF_TIMP1, was analyzed with bidirectional fitting relative to DMSO as the negative control and baseline of activity. Using a type of binding reporter, gain or loss-of-signal activity can be used to understand changes in the signaling as they relate to the gene TIMP1. Furthermore, this assay endpoint can be referred to as a primary readout, because this assay has produced multiple assay endpoints where this one serves a signaling function. To generalize the intended target to other relatable targets, this assay endpoint is annotated to the protease inhibitor intended target family, where the subfamily is metalloproteinase inhibitor.
The levels of cell surface (or secreted, indicated by the prefix "s") biomarker endpoints were measured by ELISA. Overt cytotoxicity to cells in confluent adherent cultures (all systems other than the BT system) was assessed by measuring total protein levels using sulforhodamine B (SRB) staining in parallel cultures at the time of biomarker measurements, indicated as SRB endpoints. For proliferation assays for adherent cell types, individual cell types are cultured at sub-confluence and relative cell numbers quantified by SRB staining at time points optimized for each system (48 h: 3C and CASM3C systems; 72 h: BT and HDF3CGF systems; 96 h: SAg system). SRB was performed by staining cells with 0.1% SRB after fixation with 10% TCA and reading wells at 560 nm.Viability and proliferation of PBMC (T cells) was quantified by Alamar Blue reduction for the SAg and BT systems. For PBMC viability (referred to as PBMC Cytotoxicity within the assay endpoint names), cells were plated (75,000/well in a 96-well plate) and then chemical samples added for 1 h before addition of activators, SEB and TSST-1 (20 ng/mL final concentration each). Cells were incubated for 90 h. Then, Alamar Blue (20 uL/well) (Invitrogen, Cat DAL1100) was added for 6 h, and the plates were read with a fluorescence microplate reader at 546/580 nm (excitation/emission). For PBMC proliferation, cells were plated and activated as above but incubated for only 16 h prior to addition of Alamar Blue. Plates were read after 6 h.

| Structure (SMILES) | outcome | AC50 |
| --- | --- | --- |
| CC(C)[C@H](C(=O)O[C@H](C#N)c1cccc(Oc2ccccc2)c1)c1ccc(Cl)cc1 | inactive |  |
| CCNc1nc(Cl)nc(NC(C)(C)C#N)n1 | inactive |  |
| N#CSCSC#N | inactive |  |
| CCOP(=O)(OCC)Oc1cc(C)nc(C(C)C)n1 |  | 14.9 µM (active) |
| COP(=O)(OC)SCn1c(=O)oc2cc(Cl)cnc21 |  | 12 µM (active) |
| COc1cc(OC)nc(Sc2cccc(Cl)c2C(=O)O)n1 | inactive |  |
| CC1=NNC(=O)N(/N=C/c2cccnc2)C1 | inactive |  |
| CC(C)N(C(=O)SCC(Cl)=C(Cl)Cl)C(C)C |  | 34.4 µM (active) |
| FC(F)C(F)(F)OCC(Cn1cncn1)c1ccc(Cl)cc1Cl (stereo not given) | inactive |  |
| CCOC(=O)CC(SP(=O)(OC)OC)C(=O)OCC (stereo not given) | inactive |  |
| CCOP(=S)(OCC)Oc1ccc([N+](=O)[O-])cc1 | inactive |  |
| CC[C@H](C)[C@H]1O[C@]2(C=C[C@@H]1C)C[C@@H]1C[C@@H](C/C=C(\C)[C@@H](O[C@H]3C[C@H](OC)[C@@H](O[C@H]4C[C@H](OC)[C@@H](NC)[C@H](C)O4)[C@H](C)O3)[C@@H](C)/C=C/C=C3\CO[C@@H]4[C@H](O)C(C)=C[C@@H](C(=O)O1)[C@]34O)O2 |  | 4.4 µM (active) |
| CCOP(=S)(OCC)SCCSCC | inactive |  |
| Cc1cc(C2CC2)nc(Nc2ccccc2)n1 | inactive |  |
| Nc1nc(N)nc(NC2CC2)n1 | inactive |  |
| CC(=NC#N)N(C)Cc1ccc(Cl)nc1 | inactive |  |
| CNc1cnn(-c2cccc(C(F)(F)F)c2)c(=O)c1Cl | inactive |  |
| COP(=O)(NC(C)=O)SC (stereo not given) | inactive |  |
| CNC(=O)ON=C(SC)C(=O)N(C)C | inactive |  |
| Nc1c(Cl)cc([N+](=O)[O-])cc1Cl | inactive |  |

| Structure (SMILES) | outcome | AC50 |
| --- | --- | --- |
| CCOP(=O)(NC(C)C)Oc1ccc(SC)c(C)c1 (stereo not given) | inactive |  |
| CCCOc1nn(C(=O)NS(=O)(=O)c2ccccc2C(=O)OC)c(=O)n1C | inactive |  |
| CC1(C(=O)Nc2ccc(O)c(Cl)c2Cl)CCCCC1 | inactive |  |
| C#CCC1=C(C)C(OC(=O)C2C(C=C(C)C)C2(C)C)CC1=O (stereo not given) | inactive |  |
| COc1ccc(C(=CC(=O)N2CCOCC2)c2ccc(Cl)cc2)cc1OC | inactive |  |
| CCOP(=S)(OCC)Oc1ccc2c(C)c(Cl)c(=O)oc2c1 | inactive |  |
| CCOP(=O)(SC(C)CC)N1CCSC1=O (stereo not given) | inactive |  |
| CCCCSP(=O)(SCCCC)SCCCC | inactive |  |
| CSc1nc(NC(C)C)nc(NC(C)C)n1 | inactive |  |
| CCOC(=O)COc1cc(-c2nn(C)c(OC(F)F)c2Cl)c(F)cc1Cl | inactive |  |
| COc1cccc(C(=O)NN(C(=O)c2cc(C)cc(C)c2)C(C)(C)C)c1C | inactive |  |
| CNC(=O)ON=C(C)SC | inactive |  |
| O=C(O)c1cc(Oc2ccc(C(F)(F)F)cc2Cl)ccc1[N+](=O)[O-] | inactive |  |
| CON=C(C(=O)OC)c1ccccc1CON=C(C)c1cccc(C(F)(F)F)c1 |  | 5.26 µM (active) |
| CCOP(=S)(Oc1cnc(C(C)(C)C)nc1)OC(C)C (stereo not given) | inactive |  |
| O=[N+]([O-])c1cc(C(F)(F)F)c(Cl)c([N+](=O)[O-])c1Nc1ncc(C(F)(F)F)cc1Cl | inactive | 1.12 µM (active) |
| CCCCOC(=O)c1ccccc1C(=O)O | inactive |  |
| COP(=O)(OC)OC(Br)C(Cl)(Cl)Br (stereo not given) |  | 15.7 µM (active) |
| CC(C1CC1)C(O)(Cn1cncn1)c1ccc(Cl)cc1 (stereo not given) | inactive |  |
